Pf Dd2 inh – blocks in vitro growth of P. falciparum Dd2 | P. falciparum Dd2 growth, SYBR Green, 72 h | 4.3% of 120,000 active | Potency, µM (series often up to 28.9 µM), inactives show at the highest dose activity, negative = inhibition, usual class: inhibitors; active = well fitted inhibition curve with a large enough effect;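 note: plate controls were DMSO vehicle for no effect and reference drug for full effect; nearly all actives have a fitted effect of over 65% in size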
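Infected erythrocytes (Dd2, 0.3% parasitemia, 2.5% hematocrit final) are added to compound in RPMI-1640/Albumax II medium, grown 72 h at 37C in low oxygen, then lysed with saponin/Triton-X containing SYBR Green and read by fluorescence.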
Starred values were filed as active, the others as inactive; i = inactive; [ ] = dose if it differs, or a comment. The sample as a whole holds a higher share of hits than the screen did. Potency is the fitted concentration of half-maximal effect.

SMILES	Pf Dd2 inh
CCN1C(=O)COC[C@@H]1[C@H](O)c1ccc(NC(=O)COC)cc1	14.1%[44.1 µM]
CC1=C[C@@H](CNC(=O)c2cnccn2)[C@H](C(C)C)C[C@H]1Cc1nnc(-c2ccccc2F)o1	-5.7%
COCCNC(=O)CCCN1C(=O)COc2ccc(C(=O)COc3c(C)ccc(C)c3C)cc21	10µM*
Cc1ccc(C(=O)N2CCCN(C(=O)C3CC3)C(c3ccccc3)CC(=O)NCC2)cn1 (stereo not drawn)	-0.9%
Cn1cnc(S(=O)(=O)N2CCC(Cc3nncn3CC3CC3)C2)c1 (stereo not drawn)	-17.2%
Cc1ccccc1Nc1c2c(nc3nncn13)CCC2	-9.6%
CCOC(=O)c1nc(Nc2ccc(C(=O)OCC(C)C)cc2)c2ccccc2n1	11.2µM*
CCn1nccc1C(=O)N1CCC2(CC1)NC(=O)N(c1cccc(F)c1)N2	24.6%
CCN(CC)C(=O)N1CCC(Oc2ccc(-c3noc(COC)n3)cc2)C1 (stereo not drawn)	12.9%[5.79 µM]
COc1ccc(CN2C(=O)O[C@@H]3CN(S(=O)(=O)N(C)C)C[C@@H]32)cc1OC	0.8%
CCCN1C(=O)CN(C2CCCCC2)C(=O)C1c1ccc(OC)c(OC)c1 (stereo not drawn)	39.3%
COCc1nc(C2CC(N)C2)cc(N2CCN(S(=O)(=O)N(C)C)CC2)n1 (stereo not drawn)	-7.2%
Cc1cnc(-c2cccnc2)n1C1CCCN(C(=O)C2CC2)C1 (stereo not drawn)	-22.2%
O=C(c1ccccc1)N1CCn2c(nnc2[C@@H]2C[C@@H](O)CN2Cc2ccccc2)C1	26.2%
C[C@@H]1CN(C(=O)c2cnc3sccn3c2=O)C[C@@]1(O)C1CCC1	-1.8%
CCOc1ccc(C2c3cc(OCC)c(OCC)cc3CC(=O)N2c2ccc(C(=O)O)cc2)cc1OCC (stereo not drawn)	61.1%
CSc1ccc(NC(=O)c2cc(-c3ccc[nH]3)n[nH]2)cc1	12.6µM*
CCNC(=O)c1ccc(OC2CCN(C(=O)c3ccnn3C)C2)nc1 (stereo not drawn)	13.4%
CCc1ccccc1OCC(=O)c1ccc2c(c1)N(CCCC(=O)NCC1CCCO1)C(=O)CO2 (stereo not drawn)	i
Cc1cccc(CN2C(=O)c3ccccc3Sc3ccc(C(=O)N4CCCC4)cc32)c1	14.1µM*
O=C(NCc1cccc(Cl)c1)c1ccc(NC(=O)N2CC3CCCN3c3ccccc32)cc1 (stereo not drawn)	8.91µM*
Cc1ccc(C2C=C(c3ccc(F)cc3)Nc3nc(CCCO)nn32)cc1 (stereo not drawn)	8.91µM*
O=C(CSC1=Nc2ccccc2C2=NC(CCC(=O)NC3CCCCC3)C(=O)N12)Nc1cccc(C(F)(F)F)c1 (stereo not drawn)	10µM*
Cc1cc(C)cc(C(=O)NCc2nnc3ccc(-c4ccccc4)nn23)c1	i
CCc1ccc(-n2nc(C)c3c(C(=O)N4CCN(c5ccccc5)CC4)cc(C)nc32)cc1	-11.9%
SMILES	Pf Dd2 inh
CN(Cc1ccc(OC(F)(F)F)cc1)Cc1ccccc1C(F)(F)F	-18.1%
Cc1cnc(C(=O)N2CCc3ccc(S(=O)(=O)Nc4cccnc4)cc3C2)cn1	-10.6%
Nc1nc2c(c(=O)[nH]1)CCN(C(=O)CC(c1ccccc1)c1ccco1)C2 (stereo not drawn)	-3.3%
O=C(COc1ccccc1)NC[C@H]1O[C@H](Cc2cc(-c3ccccc3)on2)CC[C@@H]1O	i
Cc1cccc(NC(=O)Cn2c(-c3cnccn3)nc(C)c(CCO)c2=O)c1C	i
CC(C)CNC(=O)CN1CCOc2c(O)cc(-c3cccc(Cl)c3)cc2C1	10µM*
Cc1ccccc1NC(=O)N(C)CC1CCOC1 (stereo not drawn)	12.3%[5.79 µM]
CCC(CC)NC(=O)CC1CCCN(c2cnn(CC)c(=O)c2)C1 (stereo not drawn)	-8.7%
CNC(=O)C(C)N(C)C(=O)c1coc(CN2CCN(c3ccccc3F)CC2)n1 (stereo not drawn)	19.5%
Cc1noc(-c2cn(C3CCN(C(=O)c4ccc(C)c(F)c4)CC3)nn2)n1	i
COCc1nc(C2CCN(C(=O)C3CCOCC3)C2)no1 (stereo not drawn)	-1.2%
Cn1cccc1C(=O)N[C@H]1C[C@@H](C(=O)O)N(C(=O)CSCC(=O)N2C[C@@H](NC(=O)c3cccs3)C[C@H]2C(=O)O)C1	14.4%
CN1CCC(NC[C@H]2O[C@@H](CO)[C@@H](O)[C@H]2N2CCN(c3ccc(F)cc3)CC2)CC1	18.8%
CCNC(=O)CCc1c(C)nn(-c2ccccc2)c1Oc1ccccc1	i
O=C1NCc2ccccc2CC12CCCCN2Cc1ccc(O)cc1 (stereo not drawn)	-2.9%
COc1ccccc1-c1nc2c(c(SCC(=O)Nc3c(C)cc(C)cc3C)n1)Cc1c(CO)cnc(C)c1O2	-16.1%
CN(C)c1ccc(C(=O)NC[C@H]2O[C@@H](CO)[C@@H](O)[C@H]2N2CCN(c3ccccn3)CC2)cc1	-16.9%
O=[S+]1([O-])NCC2(CCN(Cc3cccc4ccccc34)CC2)Nc2ccccc21	i
CN(Cc1ccc(F)cc1)C(=O)Nc1ccc(Cl)cc1	i
Cc1nc(Cn2nc(C3CCCNC3)n(-c3ccccc3)c2=O)cs1 (stereo not drawn)	-16.5%
CCOc1ccccc1C1NC(=O)N(CC(=O)Nc2cccc(C#N)c2)C2=C1C(=O)OC2 (stereo not drawn)	-14.1%
Cc1ccccc1-c1ccnc(-c2nnc(C)n2Cc2ccccc2)c1	i

Screening data deposited in PubChem BioAssay by National Center for Advancing Translational Sciences (NCATS).
